Measurements published in the supplement of paper PMC6555819.

Legend:
Experiment in all cases: PBM binding z-score (relative to random genomic background probes); higher = stronger binding; sequences stand for … in GC…GCGATTGACAGCGTAGAATGAAGG
[1] = tested on: FXR:RXRa (NR concentration 270 nM, RXRa partner concentration 90 nM)
Method in brief: (§1)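 Regression normalization was applied to scanned fluorescence from custom Agilent 4×180K protein-binding microarrays. Before scanning, arrays were incubated 1 h with ligand-free nuclear receptor dimers, and binding was detected with antibodies against each partner (one per run). Binding z-scores use the random background probes as reference.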

[2] = tested on: LXRa:RXRa (NR concentration 270 nM, RXRa partner concentration 90 nM)
Method in brief: as §1

[3] = tested on: LXRa homodimer (NR concentration 270 nM)
Method in brief: as §1

[4] = tested on: LXRb homodimer (NR concentration 270 nM)
Method in brief: as §1

[5] = tested on: PPARg:RXRa (NR concentration 180 nM, RXRa partner concentration 90 nM)
Method in brief: as §1

[6] = tested on: PPARg:RXRa 270nM:90nM, anti-RXR (NR concentration 270 nM, RXRa partner concentration 90 nM)
Method in brief: as §1

[7] = tested on: PPARg:RXRa 30nM:10nM, anti-RXR (NR concentration 30 nM, RXRa partner concentration 10 nM)
Method in brief: as §1

[8] = tested on: PPARg:RXRa 90nM:30nM, anti-RXR (NR concentration 90 nM, RXRa partner concentration 30 nM)
Method in brief: as §1

[9] = tested on: PPARg:RXRa DBDmut IVT, anti-RXR (DBD mutation: RXRa K156A/R161A, NR concentration 270 nM, RXRa partner concentration 90 nM)
Method in brief: as §1

[10] = tested on: PPARa:RXRa (NR concentration 270 nM, RXRa partner concentration 90 nM)
Method in brief: as §1

| Sequence | PBM binding z-score [1] | PBM binding z-score [2] | PBM binding z-score [3] | PBM binding z-score [4] | PBM binding z-score [5] | PBM binding z-score [6] | PBM binding z-score [7] | PBM binding z-score [8] | PBM binding z-score [9] | PBM binding z-score [10] |
| --- | --- | --- | --- | --- | --- | --- | --- | --- | --- | --- |
| TCTAGTTGGTCAAAGGTCACGCACTCGAAATGCG | 6.9 | 6.16 | 4.78 | 1.9 | 12 | 10.2 | 12.6 | 12.2 | 3.84 |  |
| CGTCCAAGGTCTAGGTCAGTGAAAGAGACTCGAA | 0.449 | 0.249 | -0.0366 | -0.741 | -0.0446 | 0.357 | -0.506 | -0.014 | 0.895 |  |
| CGAACTAGGTCATCCAGGTCAGTGAATACATTGA | 5.02 |  | 1.02 | -0.0563 | 7.77 | 6.49 | 4.46 | 6.24 | 8.34 | 5.17 |
| ATCGAAAGGTCGTGAGGTAAGTATACAGAAAGGC | 5.54 |  | 0.488 | 0.774 | 4.03 | 4.37 | 1.57 | 3.06 | 0.266 | 5.23 |
| ATATGTAGGTTGGGGTCATTCAGAAAGTAGGGAA | 5.99 | 5.41 | 2.32 | 4.74 | 7.05 | 6.09 | 3.16 | 5.4 | 3.81 | 6.11 |
| CGTCAAACTTCAACTAAGGTAACGTAAAGCACGC | 0.562 |  | 0.473 | 0.584 | 0.587 | 0.064 | 0.351 | 0.111 | 0.0564 | 0.493 |
| CGTCCAAGGTCAGCGGGTCAGTGAAAGCGACGTG | 5.98 |  | 0.175 | -0.324 | 4.41 | 4.84 | 1.19 | 2.81 | 3.12 | 4.79 |
| CCTAGTTGGTCAAGGTCACATACGCTATAGGTAC | 3.98 |  | 1.97 | 1.23 | 3.3 | 3.43 | 1.17 | 2.91 | 2.23 | 4 |
| ATCGAAAGGTCTAAGGTGAGTATACCCACCCGAA | 0.614 |  | -0.103 | -0.0723 | 1.52 | 2.08 | 0.802 | 1.56 | -0.401 | 1.52 |
| CCGAATAGGTTACGAGGGGGCATTCAGTGCGAAT | 3.52 | 7.98 | 2.43 |  | 2.08 | 3.71 | 2 | 2.62 | 2.73 |  |
| GGAACGAGGGCAAAGTTCATAGCATCTGTCGACG | 4.26 | 4.95 | 3.9 | -0.156 |  | 9.67 | 9.74 | 10.7 | 4.19 | 6.24 |
| TCTTGTAGATCAACAGGAGGTTAATAAAGATCGA | 0.0439 |  | -0.0218 | -0.135 | 0.6 | 1.68 | 2.71 | 2.08 | 1.38 | 1.23 |
| CCGAGTTGGTCAAGGTCACACACGCTATAGGTAC | 4.37 |  | 1.98 | 0.352 | 3.12 | 3.37 | 0.931 | 2.65 | 1.59 | 4.35 |
| ACTTACGGGTCAACGAGGTCATAGCACGCGTATA | 7.21 | 6.34 | 3.72 | 1.13 | 6.76 | 6.81 | 3.78 | 5.73 | 4.12 |  |
| CTATGTAGGTCAAGGGGGTCATTCAGTTTGAAAG | 7.19 | 5.9 | 4.49 |  |  | 9.27 | 8.54 | 10.3 | 8.6 |  |
| CCTCGGAGGACAACAGGAGGTCATAGCTGCCAGA | 2.31 |  | 4.2 | -0.0136 | 0.961 | 1.16 | 0.00805 | 0.459 | 0.281 | 3.13 |
| TACCCTAGGTCATGGGCCAGTATACCACGCGAAC | 5.02 |  | 6.35 | 2.13 | 4.58 | 4.25 | 1.59 | 3.13 | 1.55 | 4.51 |
| CGTCCAAGGTCATAGGAGGTCAATGAAGACAGAT | 7.84 | 7.73 | 6.78 | 1.44 | 5.9 | 6.13 | 2.88 | 5.04 | 3 |  |
| CGTCCAAGGTCAAAGGTCAATGAAGAGATGACGG | 8.53 | 7.3 | 4.31 | 2.18 | 10.8 | 9.12 | 8.3 | 9.78 | 3.66 |  |
| CGTCAAAGTTCAACTAAGGTTACGTAAAGCACGC | 7.19 |  | 6.3 | 2.31 | 5.53 | 5.55 | 2.42 | 4.33 | 0.789 | 5.63 |
| ACTCGGAGGACAAAGGTCAGGGCTACGCCAGTGA | 4.61 |  | 1.43 | -0.0403 | 9.17 | 7.08 | 5.85 | 7.6 | 0.813 | 4.98 |
| CAAACTAGTTCAAGAGGTCAAAGTCCGCTTCCCG | 5.96 |  | 8.11 | 2.39 | 3.84 | 5.47 | 2.85 | 4.8 | 2.43 | 5.38 |
| ATCAAAAGGTCGAGGTGAGTATAGAGAAAGGGAA | 4.62 | 4.01 | 0.533 | 1.32 | 3.37 | 3.94 | 1.51 | 2.81 | 0.945 |  |
| CCTGCTAGGTCAAAGGTCAGCTAAAGCAGCTCGC | 7.56 | 6.38 | 2.52 | 1.05 |  | 10.2 | 11.3 | 12.6 | 5.89 |  |
| CCTAGTTGGTCAAGGTCACACCCGCTATAGGTAC | 3.45 |  | 2.19 | 1.02 | 2.92 | 3.27 | 1.13 | 2.4 | 2.17 | 3.85 |
| CTATGTGGGTTAAGGGGGTCATTCAGTTTGAAAG | 5.61 | 5.47 | 3.82 |  | 8.76 | 7.71 | 5.51 | 7.71 | 7.57 |  |
